Data on ten compounds can be found in PubChem BioAssay (NCATS).

Assay [1] in a line: qHTS for Inhibitors of Plasmodium falciparum (CP250) proliferation (AID 504320). In a few lines: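 Erythrocytes infected with P. falciparum line (0.3% parasitemia, 2.5% hematocrit final) incubated with compounds 72 h at 37 °C, 5% CO2; SYBR Green lysis buffer added, fluorescence read next day. Normalized to 0.29 uM artemisinin and DMSO.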
(In general: qHTS replaces the single test concentration by a dilution series.)

The target in assay [2] is Atrial natriuretic peptide receptor 1 (Homo sapiens) (UniProt P16066). The assay is described as follows: Natriuretic polypeptide receptor (hNpr1) antagonism - Pilot CMLD screen (AID 1347052; calls by dose curve;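 also: HEK293 cells with hNpr1 stimulated by hNppA peptide at 0.1 nM; cGMP level read as GloSensor luciferase luminescence after agonist stimulation; series mostly up to about 9.2 µM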).

Structures are written as SMILES. Inconclusive results are not listed. Where a call stands in place of a potency, no number is given. Activity calls are given as the source filed them. Unless noted, calls follow the shape of the dose curve; as a rule, active = well fitted inhibition curve with a large enough effect; inconclusive = small, poorly fitted or top-dose-only effect, or effect the other way; inactive = flat fitted curve, though single readings scatter.

Sequence of Atrial natriuretic peptide receptor 1 (Homo sapiens) (P16066 whole entry, looked up): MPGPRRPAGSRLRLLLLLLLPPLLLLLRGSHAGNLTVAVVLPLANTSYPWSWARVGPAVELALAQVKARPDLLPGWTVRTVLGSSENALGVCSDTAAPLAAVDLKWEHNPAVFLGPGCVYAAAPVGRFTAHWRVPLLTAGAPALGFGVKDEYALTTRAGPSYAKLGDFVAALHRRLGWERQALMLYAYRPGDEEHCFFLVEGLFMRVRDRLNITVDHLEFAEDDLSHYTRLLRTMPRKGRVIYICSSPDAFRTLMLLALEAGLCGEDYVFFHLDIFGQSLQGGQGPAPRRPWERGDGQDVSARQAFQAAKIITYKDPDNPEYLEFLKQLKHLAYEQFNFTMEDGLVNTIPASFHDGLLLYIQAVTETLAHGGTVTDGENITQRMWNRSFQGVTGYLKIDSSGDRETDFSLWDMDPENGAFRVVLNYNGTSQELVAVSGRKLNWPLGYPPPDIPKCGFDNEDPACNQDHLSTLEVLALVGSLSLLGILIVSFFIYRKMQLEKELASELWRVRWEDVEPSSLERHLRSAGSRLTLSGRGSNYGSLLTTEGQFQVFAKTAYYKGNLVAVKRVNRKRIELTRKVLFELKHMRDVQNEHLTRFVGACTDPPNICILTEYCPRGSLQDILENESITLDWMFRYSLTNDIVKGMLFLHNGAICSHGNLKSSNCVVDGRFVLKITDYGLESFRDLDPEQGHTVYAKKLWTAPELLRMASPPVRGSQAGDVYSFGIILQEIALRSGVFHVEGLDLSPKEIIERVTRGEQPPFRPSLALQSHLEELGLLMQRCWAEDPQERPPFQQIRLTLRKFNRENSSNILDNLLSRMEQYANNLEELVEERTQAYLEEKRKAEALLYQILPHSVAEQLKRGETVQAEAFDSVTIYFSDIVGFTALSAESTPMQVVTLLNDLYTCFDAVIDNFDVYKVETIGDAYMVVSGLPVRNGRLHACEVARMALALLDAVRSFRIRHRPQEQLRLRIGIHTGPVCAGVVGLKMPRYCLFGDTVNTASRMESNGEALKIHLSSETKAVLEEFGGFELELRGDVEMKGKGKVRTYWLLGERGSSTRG

In the case of `C=CC[C@H]1C(=O)N2[C@@H](C[C@@H](C)[C@@H]2c2ccccc2)[C@@H](CC=C)C(=O)N2[C@H]1C[C@@H](C)[C@@H]2c1ccccc1`, the Potency entry in assay [1] and in assay [2] was “inactive” throughout.

With `CCC(C)CN1C(=O)NC(CCc2ccccc2)C(C(C)=O)=C1C` (stereo not given), the Potency result in assay [1] and in assay [2] was “inactive” throughout.

Regarding `COc1ccc([C@]23Cc4cc(C#N)ccc4[C@H](O2)c2c(cc(C)n(-c4ccccc4)c2=O)O3)cc1`, the Potency result in assay [1] and in assay [2] was “inactive” each time.

As to `CC1=C[C@H]2c3ccccc3C[C@H]2CO[C@]12C(=O)N(Cc1ccc(Br)cc1)c1ccccc12`, the Potency entry in assay [1] and in assay [2] was “inactive” throughout.

As to `COc1cccc([C@@H]2Oc3ccc(Br)cc3C[C@@H]2OC(=O)Nc2cc(OC)c(OC)c(OC)c2)c1`, the Potency entry in assay [1] and in assay [2] was “inactive” throughout.

Consider `N#Cc1ccc2c(c1)C[C@]1(c3ccsc3)Oc3c(c(=O)oc4ccc(F)cc34)[C@@H]2O1`, for which the Potency result in assay [1] and in assay [2] was “inactive” in each case.

Turning to `COc1cccc([C@@H]2Oc3ccc(OC)cc3C(=O)[C@@H]2O)c1`, the Potency entry in assay [1] and in assay [2] was “inactive” each time.

Turning to `COc1cc2c(cc1OC)[C@@H]1O[C@](c3ccsc3)(C2)Oc2c1c(=O)oc1ccc(F)cc21`, the Potency result in assay [1] and in assay [2] was “inactive” each time.

With `COC(=O)c1ccc(CN2C(=O)[C@@]3(CC(C)=C[C@@H](COc4ccccc4)O3)c3ccccc32)cc1`, the Potency result in assay [1] and in assay [2] was “inactive” in each case.

`COc1ccc2c(c1)[C@@]1(OCCC=C[C@@H]1C)C(=O)N2Cc1ccccc1C(F)(F)F`: the Potency result in assay [1] and in assay [2] was “inactive” each time.
